# The entries come from a sample that favours hits as a whole.
# Giardia FBPA inh: blocks Giardia fructose-bisphosphate aldolase activity | 290,000 compounds, 0.71% hits | purified Giardia FBPA | A8B2U2 | Potency, µM (series often up to 59.6 µM), inactives show at the top dose activity, negative = inhibition, usual class: inhibitors | AID 2451; note: potency is the fitted concentration of half-maximal effect; % is set by controls: 0 for no effect and ±100 for the full control effect; nearly all actives have a fitted effect of over 55% in size
#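 40 nM FBPA preincubated 10 min at RT with compound (up to 57.5 uM final), then substrate plus GAPDH/TPI/NAD/arsenate coupling and diaphorase/resazurin added. Fluorescence read after 20 min at RT, 525/598 nm.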
# LmPK inhibitor: inhibitors of Leishmania mexicana pyruvate kinase; Q27686; purified LmPK, Kinase-Glo ATP luminescence, 1 h; Potency, µM (top dose mostly 57.5 µM), for the others: top-dose activity change, negative = inhibition, actives largely listed as inhibitors; 290,000 compounds, 0.37% hits; AID 1721; note: potency is the fitted concentration of half-maximal effect; % is set by controls: 0 for no effect and ±100 for the full control effect
# Target sequence (Q27686 whole entry, looked up): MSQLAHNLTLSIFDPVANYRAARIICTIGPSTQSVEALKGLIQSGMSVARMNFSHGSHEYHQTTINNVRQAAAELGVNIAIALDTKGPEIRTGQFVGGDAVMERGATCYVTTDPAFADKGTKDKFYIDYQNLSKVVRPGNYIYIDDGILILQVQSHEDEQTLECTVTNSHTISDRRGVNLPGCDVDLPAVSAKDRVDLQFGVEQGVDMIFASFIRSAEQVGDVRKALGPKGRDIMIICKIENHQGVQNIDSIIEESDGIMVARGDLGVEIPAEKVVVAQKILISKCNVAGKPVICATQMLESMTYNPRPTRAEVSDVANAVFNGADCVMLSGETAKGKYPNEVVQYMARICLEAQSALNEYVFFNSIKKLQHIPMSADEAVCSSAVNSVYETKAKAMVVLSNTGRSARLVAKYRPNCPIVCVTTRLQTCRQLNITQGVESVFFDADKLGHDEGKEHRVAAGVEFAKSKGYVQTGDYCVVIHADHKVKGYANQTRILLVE
#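 qHTS format; LmPK 0.1 nM; substrates PEP 0.5 mM and ADP 0.1 mM. One-hour room-temperature incubation, then coupled luciferase luminescence; 0.5 nM enzyme wells mark activation.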
# Shiga toxin inh: Shiga toxin inhibition. inhibition, % at 38.7 µM. Vero cells, Shiga toxin protein synthesis inhibition reporter. 290,000 compounds, 9.2% hits. AID 2315; in the data active = inhibition mostly above about 28%, no sharp cut-off; inactive = mostly below about 43%; note: 0% is about no effect
# RE007 growth inh: less growth of the S. pombe RE007 Vpr strain | Potency, µM (titrated, usually from 92.2 µM), inactives show top-dose activity change, negative = less growth, usual class: inhibitors | S. pombe RE007 Vpr strain, BacTiter-Glo ATP luminescence, 24 h | AID 651644 | 360,000 compounds, 0.21% hits; active = well fitted falling curve with a large enough effect; inconclusive = small, poorly fitted or top-dose-only effect; inactive = no such curve, though single readings can be large or run the other way; note: potency is the fitted concentration of half-maximal effect; % is set by controls: 0 for no effect and ±100 for the full control effect; nearly all actives have a fitted effect of over 50% in size
#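 Fission yeast RE007 carrying one integrated HIV-1 vpr copy, seeded at OD 0.01 in PMG+AL medium with 23 nL pinned compound. Grown 24 h at 30 degrees; viability read by BacTiter-Glo luminescence after 5 min.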
# Cycloheximide cs: affects cycloheximide protein synthesis inhibition readout, counter-screen; max response, %; 300,000 compounds, 12% hits; cell reporter, cycloheximide protein synthesis inhibition counterscreen; in the data active = max response mostly above about 13%, no sharp cut-off; inactive = mostly below about 14%; note: read at 38.3 µM for the half of the compounds with a filed dose; 0% is about no effect
# Tb PYK inh: T. brucei pyruvate kinase inhibition; Q57TT1; Potency, µM (titrated, usually from 76.8 µM), for inactives: top-dose activity, negative = inhibition, actives largely listed as inhibitors; TbPYK enzyme, Kinase-Glo Plus ATP luminescence, 45 min; 410,000 compounds, 0.12% hits; note: potency is the fitted concentration of half-maximal effect; % is set by controls: 0 for no effect and ±100 for the full control effect; nearly all actives have a fitted effect of over 50% in size
#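 Quantitative HTS: titrated library compounds versus trypanosomal pyruvate kinase in TEA buffer (pH 7.2) containing KCl, MgCl2, BSA and Tween-20. Reactions were initiated with ADP, 130 uM final. Kinase-Glo Plus luminescence was read after 45 min at RT.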
# * marks the source's active call; other numbers are inactive results; ? = inconclusive; nt = no result given; [ ] = dose if it differs, or a comment. Unless noted, calls come from the whole dose curve; as a rule, active = well fitted curve in the direction sought with a large enough effect; inconclusive = small, poorly fitted or top-dose-only effect, or another doubt; inactive = no such curve, though single readings can be large; an effect the other way counts as inactive or inconclusive.
SMILES,Giardia FBPA inh,LmPK inhibitor,Shiga toxin inh,RE007 growth inh,Cycloheximide cs,Tb PYK inh
CCCCN(CC)C(=O)Cn1cc2c(n1)-c1c(oc(C(=O)N3CCCC3)c1C)CC2,nt,nt,nt,nt,nt,0%
Cc1cccc(C(=O)N[C@H](C(=O)Nc2cc(S(=O)(=O)N3CCCCC3)ccc2C)C(C)C)c1,-5%,2%,-6,-6%,0,-3%
Cc1sc2c(c1C)c(=O)n(-c1ccc(Cl)cc1)c(=O)n2CC(=O)c1ccccc1,nt,nt,nt,nt,nt,4%
CC(C)CCN(Cc1ccco1)C(=O)Cn1ncc2c([nH]c3ccccc32)c1=O,nt,nt,nt,nt,nt,3%
O=C(CC(CC(=O)c1ccccc1)C(=O)O)c1ccccc1,23%,-1%,-18,10%,2,-1%
CC(C)Oc1ccc(C(=O)Nc2ccc(N3CCCC3)cc2)cc1,-8%,1%,27*,7%,20*,-13%
CS(=O)(=O)N1CCC2(CC1)CN(c1ccccc1)C2,0%,nt,nt,nt,nt,3%
CC(C)(C)NC(=O)NC(=O)CN1CCN(c2ncc(C(F)(F)F)cc2Cl)CC1,1%,-16%,19,-15%,7,-30%
Cc1cccn2c(=O)c(C(=O)NCCc3ccccc3)c(O)nc12,nt,nt,nt,nt,nt,-2%
COc1cc(OC)cc(C(=O)Nc2ccc3c(c2)OCCO3)c1,-3%,?,nt,-22%,26*,?
Nc1ccccc1SCc1ccccc1Cl,-10%,9%,56*,0%,25*,-11%
COc1ccccc1C(=O)Nc1nnc2n1CCS2,nt,nt,nt,nt,nt,0%
COc1ccc(C=NOCC(=O)OCC(=O)Nc2ccc(OC)cc2)cc1,nt,nt,nt,-1%,nt,-5%
Fc1cc(Br)ccc1NC(=S)Nc1ccccc1,-20%,1%,65*,nt,50*,-4%
Cc1cccnc1NC(=S)Nc1ncccc1C,?,?,68*,11%,31*,-12%
Nc1n[nH]c(-c2ccccc2)n1,nt,-4%,62,8%,6,3%
Cc1ccc(SCCC(=O)NC(C)(C)C)cc1,-1%,4%,73*,-9%,44*,-6%
Cn1ncc([N+](=O)[O-])c1C(=O)Nc1ccc(-c2ccccc2)cc1,-6%,-2%,nt,-3%,13*,2%
O=C(Nc1ncc(Cc2ccccc2)s1)C1COc2ccccc2O1 (stereo not given),nt,1%,126*,-14%,43*,0%
COC(=O)N/N=C\C=C\c1ccc2c(c1)OCO2,4%,-16%,-8,-11%,-2,2%
C/C(CCN1CCc2nc(-c3ccccc3)c(-c3ccccc3)cc2C1)=N\O[C@@H](C)CN1CCCCc2nc(C)c(C)cc21,1%[12.9 µM],nt,nt,nt,nt,nt
CC(=O)c1ccc(N2Cc3ccccc3C3(CCOCC3)C2=N)cc1,-13%,-2%,54,-23%,28*,3%
O=C(CCN1C(=O)C2CC=CCC2C1=O)Nc1nc(-c2ccc(F)c(F)c2)cs1 (stereo not given),nt,nt,nt,10%,nt,-1%
O=C(COC(=O)c1nc(Cl)c(Cl)c(Cl)c1Cl)c1ccc[nH]1,nt,nt,nt,-27%,nt,-3%
O=C(/C=C/c1ccccc1)NC(=S)NNC(=O)c1ccco1,?,-3%,65*,-13%,20*,-4%
SMILES,Giardia FBPA inh,LmPK inhibitor,Shiga toxin inh,RE007 growth inh,Cycloheximide cs,Tb PYK inh
CN1C(N)=NC(=O)/C1=C/c1ccc(OC(F)(F)F)cc1,1%,11%,41*,3%,33*,-4%
CCSc1nc(-c2ccc(OC)cc2)n(-c2nc3ccccc3s2)n1,-3%,1%,12,-7%,17*,-9%
COC(=O)N1C(=O)[C@](c2ccc(OC)cc2)(C(C)C)N1C(=O)OC,9%,-4%,14,-9%,10*,1%
Oc1ccc(Br)cc1CNc1cnc2ccccc2c1,-9%,0%,21,-14%,2,-3%
Cc1nc(N2CCCCC2)c2c(C)c(C(=O)Nc3ccc4c(c3)OCCO4)sc2n1,-5%,9%,24,6%,17*,2%
CCN(CC)c1ccc(/C=N/N2CCN(c3ccccc3OC)CC2)cc1,4%,-4%,25,-7%,3,9%
Cc1[nH]c2ccccc2c1C(=O)C(=O)Nc1ccc2c(c1)OCO2,nt,6%,47*,-8%,28*,0%
COc1ccc2cc(C(C)=O)c(=O)oc2c1,-5%,3%,12,1%,11,-2%
COc1ccc(-c2cc(C)nc3c(-c4ccccc4)cnn23)cc1,-1%,-2%,90*,-11%,41*,-13%
On1c2c(c3c4nonc4ccc31)CCCC2,5.6µM*,-5%,-8,nt,-3,nt
COc1ccc(-c2cc3nc(C4CCN(C(=O)OC(C)(C)C)CC4)c(C(=O)Nc4cc(Cl)cc(Cl)c4)cn3n2)cc1,nt,nt,nt,nt,nt,-6%
Cc1ccc(NC(=O)N2CCc3ccccc3C2)cc1C,-14%,-4%,152*,-10%,78*,-5%
CCOC(=O)NC(=O)/C(C#N)=C\Nc1ccc(Cl)cc1Cl,7%,-8%,26,10%,32*,-6%
COC(=O)c1ccc(CSc2nc3ccccc3c(=O)n2CC(C)C)o1,-6%,1%,-4,-6%,1,-7%
CN1C=C/C(=C\c2cc[n+](C)c3ccccc23)c2ccccc21,?,-2%,-17,3.2µM*,-3,-19%
CN(C(=O)CSc1nc(-c2ccccc2)cs1)C1CCS(=O)(=O)C1 (stereo not given),-5%,0%,37,1%,11,4%
CCCCN1CCc2nc(N3CCN(c4ncccn4)CC3)ncc2C1,nt,nt,nt,nt,nt,2%
COc1ccc2cc(C(=O)C3CCCN(C(=O)CCc4cnn(C)c4)C3)ccc2c1 (stereo not given),-8%,-8%,43*,14%,27*,-4%
